Data from paper PMC5540273 (PLoS ONE, 2017).

What follows are molecules tested on NEK10. Settings: concentration: 1 μM, replicates: in singlicate; n = 1.
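Further: KINOMEscan kinase panel screen.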

SMILES	%Inh [%]
N#CC1(c2cccc(C(=O)Nc3cccc(Oc4ccc5nc(NC(=O)C6CC6)sc5n4)c3)c2)CC1	0
O=C(Nc1n[nH]c2nc(-c3ccccc3)ccc12)C1CC1 [SB-708999]	0
CC(C)c1nc(-c2cccc(NS(=O)(=O)c3c(F)cccc3F)c2)c(-c2ccnc(Nc3ccc(N4CCOCC4)nc3)n2)s1.Cl [GSK1723980]	9
Cl.Cl.NCC(NC(=O)c1cc(-c2cccnc2)c(-c2ccnc3[nH]ccc23)s1)c1ccccc1 (stereo not drawn) [GSK1323434]	79
COC(=O)Nc1nc2cc(Oc3ccc(NC(=O)Nc4cccc(SC)c4)cc3)ccc2[nH]1.Cl [GW697999]	7
O=C(Nc1n[nH]c2nc(-c3ccccc3O)ccc12)C1CC1 [SB-711880]	0
O=C(Nc1n[nH]c2cc(-c3cccs3)ccc12)C1CC1 [SB-731284]	27
O=C(Nc1c(F)cccc1F)c1cc(C(=O)c2ccccc2F)c[nH]1 [GSK1326180]	9
Cc1ccc(Nc2ccnc(Nc3ccc(C)c(F)c3)n2)cc1O.Cl [GW582868]	0
COc1cccc(-c2nc(-c3ccccc3)[nH]c2-c2ccncc2)c1 [SB-610250]	20
CCn1cnc2c(NCc3ccccc3)ncnc21 [SKF-96418]	14
Cl.Cl.NC(CNC(=O)c1cc(Br)c(-c2ccnc3[nH]ccc23)s1)c1ccccc1 (stereo not drawn) [GSK1322949]	1
CN(c1ccc(F)c(NC(=O)c2cccc(OC(C)(C)C#N)c2Cl)c1)c1ccc2nc(NC(=O)C3CC3)sc2n1	0
Fc1cc(Cl)ccc1Nc1ccnc2cc(-c3ccc(CN4CCOCC4)o3)ccc12 [GW560109]	0
COc1cc(Nc2ccnc3cc(-c4ccncc4)ccc23)cc(OC)c1OC.Cl [GW494610]	0
Cc1ccc(O)cc1Nc1ccnc2cc(-c3ccc(CN4CCCCC4)o3)ccc12 [GW557777]	0
Nc1ncc(-c2ccc3nccc(-c4ccncc4)c3c2)cc1S(=O)(=O)N1CCCCC1 [GSK1693850]	54

SMILES	%Inh [%]
COc1ccc(C)c(Nc2ccnc(Nc3ccc(-c4cnc[nH]4)cc3)n2)c1.Cl [GW784041]	0
Fc1cc(Cl)ccc1Nc1ccnc2cc(-c3ccc(CN4CCSCC4)o3)ccc12 [GW560106]	15
Cc1ccc(NC(=O)c2ccnc(N3CCCCC3)c2)cc1-c1ccc(C(=O)NCC2CC2)cc1 [GW775610]	0
CCOc1nccc(-c2c(-c3ccc(F)cc3)ncn2C2CCNCC2)n1 [SB-249175]	27
O=C(O)C(F)(F)F.O=c1[nH]ccc2nc(N[C@@H]3CCNC3)nc(Nc3ccc4c(c3)S(=O)(=O)CC4)c12 [GSK2181306]	95.3
c1ccc(Oc2ccc(Nc3ccnc4cc(-c5ccc(CN6CCCCC6)o5)ccc34)cc2)nc1 [GW567143]	1
Cc1ccc(C)c(NC(=O)Nc2ccc(C)c(-c3ccc(C(=O)Nc4ccncc4)cc3)c2)c1 [GSK1398473]	18
Cn1cc(-c2cnc(N)c3c(-c4ccc5c(c4)CCN5C(=O)Cc4ccccc4)csc23)cn1 [GSK2593074]	22
O=C(O)C(F)(F)F.O=c1[nH]ccc2nc(N[C@@H]3CCNC3)nc(Nc3cc(Cl)cc(Cl)c3)c12 [GSK2188764]	81
Cl.O=C(Nc1ccc(Oc2ccc3[nH]c(NC(=O)c4ccco4)nc3c2)cc1)Nc1cc(C(F)(F)F)ccc1F [GW683134]	0
Cc1cccc(Nc2nc(NCCN)ncc2C(N)=O)c1 [GSK1292139]	47
CC(C)NCC(Cc1ccccc1)NC(=O)c1cc(Br)c(-c2ccnc3[nH]ccc23)s1.Cl.Cl (stereo not drawn) [GSK1383281]	2
Nc1cccc(-c2ccc3c(N)n[nH]c3c2)c1 [GSK2193613]	10
COc1cc(Nc2nccc(N3CCC(NS(=O)(=O)c4ccc(NC(C)=O)cc4)CC3)n2)cc(OC)c1OC [GSK1379825]	17
Cc1nn2c(=O)cc(N3CCO[C@H](C)C3)nc2n1Cc1cccc(Cl)c1Cl [GSK2373693]	0
CN1CCN(Cc2ccc(NC(=O)Nc3ccc(N(C)c4ccnc(Nc5ccc(CS(C)(=O)=O)cc5)n4)cc3)cc2)CC1.Cl [GW827654]	28
